The target of assay [1] is Death-associated protein kinase 1 (Homo sapiens) (UniProt P53355). The following applies: at 1 µM.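 Also: each value is a mean inhibition figure.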
The target of assay [2] is T1, Serine/threonine-protein kinase DCLK2 (Homo sapiens) (UniProt Q8N568).
T1 sequence (whole entry): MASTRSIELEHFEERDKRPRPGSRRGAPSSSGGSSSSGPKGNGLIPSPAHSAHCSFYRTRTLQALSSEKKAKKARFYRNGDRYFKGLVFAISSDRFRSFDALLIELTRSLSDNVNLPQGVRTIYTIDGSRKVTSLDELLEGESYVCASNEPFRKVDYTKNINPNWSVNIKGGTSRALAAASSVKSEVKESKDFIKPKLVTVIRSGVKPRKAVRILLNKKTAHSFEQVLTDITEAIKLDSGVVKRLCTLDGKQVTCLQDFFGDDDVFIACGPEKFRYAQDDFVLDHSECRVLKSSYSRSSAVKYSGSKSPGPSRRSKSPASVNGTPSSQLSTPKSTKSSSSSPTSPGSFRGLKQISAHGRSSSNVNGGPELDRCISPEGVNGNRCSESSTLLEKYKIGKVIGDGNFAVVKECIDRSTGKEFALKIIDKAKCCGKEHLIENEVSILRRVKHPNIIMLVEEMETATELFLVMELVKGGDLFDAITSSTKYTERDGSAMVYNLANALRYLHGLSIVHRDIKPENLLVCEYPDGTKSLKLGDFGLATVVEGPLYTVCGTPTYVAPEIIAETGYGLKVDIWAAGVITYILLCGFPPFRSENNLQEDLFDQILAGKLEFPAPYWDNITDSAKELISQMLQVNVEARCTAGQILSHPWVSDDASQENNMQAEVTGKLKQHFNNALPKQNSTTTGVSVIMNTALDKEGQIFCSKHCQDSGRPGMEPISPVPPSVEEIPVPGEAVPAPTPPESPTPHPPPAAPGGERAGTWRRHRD
The following applies: at 0.1 µM.

Assay [3] deals with T1, Serine/threonine-protein kinase DCLK2 (Homo sapiens). The following applies: at 1 µM.
Assay [4] addresses MAP kinase-activated protein kinase 2 (Homo sapiens) (UniProt P49137). Conditions: at 0.1 µM.
Assay [5] shares this target. Conditions: at 1 µM.
The target in assay [6] is MAP kinase-activated protein kinase 3 (Homo sapiens) (UniProt Q16644). Conditions: at 0.1 µM.
Chain of MAP kinase-activated protein kinase 3 (Homo sapiens) (Q16644 whole entry, looked up): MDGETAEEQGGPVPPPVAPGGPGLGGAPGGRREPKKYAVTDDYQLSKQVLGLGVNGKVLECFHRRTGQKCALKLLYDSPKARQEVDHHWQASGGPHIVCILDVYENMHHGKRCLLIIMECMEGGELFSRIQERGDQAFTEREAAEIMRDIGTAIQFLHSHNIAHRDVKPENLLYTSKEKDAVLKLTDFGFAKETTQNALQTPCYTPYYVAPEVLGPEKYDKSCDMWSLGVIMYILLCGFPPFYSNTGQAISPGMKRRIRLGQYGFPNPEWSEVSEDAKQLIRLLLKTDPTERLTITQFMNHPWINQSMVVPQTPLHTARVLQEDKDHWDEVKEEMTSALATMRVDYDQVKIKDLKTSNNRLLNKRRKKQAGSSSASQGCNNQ
Assay [7] has the same target. The following applies: at 1 µM.
Assay [8] concerns the target Serine/threonine-protein kinase MARK1 (Homo sapiens) (UniProt Q9P0L2). The following applies: at 0.1 µM.
For assay [9] the target is unchanged. The following applies: at 1 µM.
Assay [10] has as its target MAP/microtubule affinity-regulating kinase 3 (Homo sapiens) (UniProt P27448). The following applies: at 0.1 µM.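 Also: mean percent inhibition of MARK3 kinase activity, measured within the GSK PKIS screening panel.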

Inhibition data for 17 molecules are collected here from ChEMBL document CHEMBL1961873, “Compounds: GSK PKIS; Assays: Nanosyn kinase panel” (2012).

For orientation: inhibition means the relative decrease from the control value, in per cent.

Chain of Death-associated protein kinase 1 (Homo sapiens) (P53355 whole entry, looked up): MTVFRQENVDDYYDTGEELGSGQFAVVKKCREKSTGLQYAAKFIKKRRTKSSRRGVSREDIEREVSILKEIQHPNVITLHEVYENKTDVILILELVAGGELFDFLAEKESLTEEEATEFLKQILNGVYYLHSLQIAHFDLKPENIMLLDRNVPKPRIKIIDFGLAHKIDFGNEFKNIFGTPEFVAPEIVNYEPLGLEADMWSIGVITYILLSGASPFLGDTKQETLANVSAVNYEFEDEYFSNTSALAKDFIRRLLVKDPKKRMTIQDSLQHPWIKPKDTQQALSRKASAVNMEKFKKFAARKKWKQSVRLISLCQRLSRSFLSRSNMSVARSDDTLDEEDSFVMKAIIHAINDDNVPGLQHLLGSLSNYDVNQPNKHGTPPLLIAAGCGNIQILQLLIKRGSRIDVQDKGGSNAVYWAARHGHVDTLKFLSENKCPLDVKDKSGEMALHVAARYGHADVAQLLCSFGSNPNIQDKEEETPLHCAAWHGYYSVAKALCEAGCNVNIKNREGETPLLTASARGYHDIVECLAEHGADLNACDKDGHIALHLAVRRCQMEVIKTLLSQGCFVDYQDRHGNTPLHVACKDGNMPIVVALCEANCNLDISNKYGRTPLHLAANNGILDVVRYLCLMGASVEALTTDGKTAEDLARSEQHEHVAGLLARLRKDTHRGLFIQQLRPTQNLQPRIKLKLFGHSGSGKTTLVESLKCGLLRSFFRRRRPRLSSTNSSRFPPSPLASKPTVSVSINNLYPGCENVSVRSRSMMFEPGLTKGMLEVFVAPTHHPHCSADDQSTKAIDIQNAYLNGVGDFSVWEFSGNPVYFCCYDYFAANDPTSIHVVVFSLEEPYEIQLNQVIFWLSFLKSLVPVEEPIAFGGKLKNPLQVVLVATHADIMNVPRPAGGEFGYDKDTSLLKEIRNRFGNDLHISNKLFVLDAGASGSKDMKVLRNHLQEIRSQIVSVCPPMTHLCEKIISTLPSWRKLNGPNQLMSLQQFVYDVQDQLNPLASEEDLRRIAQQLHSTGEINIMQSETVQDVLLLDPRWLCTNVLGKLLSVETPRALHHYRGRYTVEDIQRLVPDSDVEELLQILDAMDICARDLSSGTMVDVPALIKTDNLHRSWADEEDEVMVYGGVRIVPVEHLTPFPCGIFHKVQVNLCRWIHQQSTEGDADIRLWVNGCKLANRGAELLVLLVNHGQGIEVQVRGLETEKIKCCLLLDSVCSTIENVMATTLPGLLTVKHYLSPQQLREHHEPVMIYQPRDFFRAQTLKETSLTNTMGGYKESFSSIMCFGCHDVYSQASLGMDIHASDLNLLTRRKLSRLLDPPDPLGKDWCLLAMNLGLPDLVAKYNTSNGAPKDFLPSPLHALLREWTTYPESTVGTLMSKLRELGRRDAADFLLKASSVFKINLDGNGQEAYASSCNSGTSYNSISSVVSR
Chain of MAP kinase-activated protein kinase 2 (Homo sapiens) (P49137 whole entry, looked up): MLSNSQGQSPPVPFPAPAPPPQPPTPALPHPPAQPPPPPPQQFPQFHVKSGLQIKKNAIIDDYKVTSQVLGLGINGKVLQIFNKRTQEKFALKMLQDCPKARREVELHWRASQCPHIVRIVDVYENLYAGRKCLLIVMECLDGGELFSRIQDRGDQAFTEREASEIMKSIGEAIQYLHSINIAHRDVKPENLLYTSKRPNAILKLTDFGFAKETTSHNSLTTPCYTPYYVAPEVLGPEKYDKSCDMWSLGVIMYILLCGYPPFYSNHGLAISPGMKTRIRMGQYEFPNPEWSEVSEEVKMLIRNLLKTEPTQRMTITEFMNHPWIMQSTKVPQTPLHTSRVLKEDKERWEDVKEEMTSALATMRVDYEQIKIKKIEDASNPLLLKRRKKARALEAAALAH
Chain of MAP/microtubule affinity-regulating kinase 3 (Homo sapiens) (P27448 whole entry, looked up): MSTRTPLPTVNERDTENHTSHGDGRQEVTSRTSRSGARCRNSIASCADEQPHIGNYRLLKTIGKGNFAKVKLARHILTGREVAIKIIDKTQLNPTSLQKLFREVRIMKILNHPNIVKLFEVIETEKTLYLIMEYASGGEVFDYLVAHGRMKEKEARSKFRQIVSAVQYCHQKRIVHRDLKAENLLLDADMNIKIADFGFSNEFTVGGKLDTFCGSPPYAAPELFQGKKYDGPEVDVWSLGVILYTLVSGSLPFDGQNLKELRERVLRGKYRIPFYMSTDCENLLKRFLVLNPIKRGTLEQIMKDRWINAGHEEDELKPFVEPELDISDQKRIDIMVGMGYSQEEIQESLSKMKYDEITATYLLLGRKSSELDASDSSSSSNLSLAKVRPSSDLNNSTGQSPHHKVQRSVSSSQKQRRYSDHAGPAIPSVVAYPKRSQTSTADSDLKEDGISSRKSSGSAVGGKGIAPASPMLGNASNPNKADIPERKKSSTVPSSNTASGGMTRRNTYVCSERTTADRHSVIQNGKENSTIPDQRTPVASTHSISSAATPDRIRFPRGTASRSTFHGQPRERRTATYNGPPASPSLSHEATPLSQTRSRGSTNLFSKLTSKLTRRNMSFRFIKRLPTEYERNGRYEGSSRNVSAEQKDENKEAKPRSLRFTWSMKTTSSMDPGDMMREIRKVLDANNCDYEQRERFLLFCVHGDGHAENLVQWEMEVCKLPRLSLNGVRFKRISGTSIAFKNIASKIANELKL
Chain of Serine/threonine-protein kinase MARK1 (Homo sapiens) (Q9P0L2 whole entry, looked up): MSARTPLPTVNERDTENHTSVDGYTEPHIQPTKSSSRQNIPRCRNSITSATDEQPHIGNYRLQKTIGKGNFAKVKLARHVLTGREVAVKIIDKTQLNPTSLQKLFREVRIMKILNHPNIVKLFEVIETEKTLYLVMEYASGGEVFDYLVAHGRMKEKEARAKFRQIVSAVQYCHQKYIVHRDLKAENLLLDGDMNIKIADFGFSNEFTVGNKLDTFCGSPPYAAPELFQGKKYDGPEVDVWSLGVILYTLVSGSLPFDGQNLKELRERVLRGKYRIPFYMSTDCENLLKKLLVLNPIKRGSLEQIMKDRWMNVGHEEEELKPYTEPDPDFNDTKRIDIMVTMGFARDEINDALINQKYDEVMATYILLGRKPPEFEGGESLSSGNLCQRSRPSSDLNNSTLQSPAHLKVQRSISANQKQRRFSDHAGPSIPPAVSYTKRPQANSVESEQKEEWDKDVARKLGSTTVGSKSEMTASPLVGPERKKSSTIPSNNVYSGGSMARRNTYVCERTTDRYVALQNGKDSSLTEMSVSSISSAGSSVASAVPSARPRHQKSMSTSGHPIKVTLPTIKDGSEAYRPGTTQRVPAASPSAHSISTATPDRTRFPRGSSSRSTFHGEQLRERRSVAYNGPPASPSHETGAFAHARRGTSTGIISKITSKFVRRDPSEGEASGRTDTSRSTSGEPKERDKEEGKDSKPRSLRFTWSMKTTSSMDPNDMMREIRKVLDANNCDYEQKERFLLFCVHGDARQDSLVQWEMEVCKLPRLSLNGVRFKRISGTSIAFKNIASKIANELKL

Consider `Oc1cccc(-c2nc(-c3ccccc3)[nH]c2-c2ccncc2)c1`, for which the inhibition in assay [1] turned out to be 6.12%; in assay [2] it was 2.33%; in assay [3], 0.39%; in assay [4] it was 1.62%; in assay [5], 1.79%; in [6], 11.7%. Moreover, the inhibition was found to be 25.4% in assay [7], 1.58% in assay [8], 4.27% in assay [9] and 3.78% in assay [10].

In the case of `Cc1ccc(Nc2ccnc(Nc3cccc(C(N)=O)c3)n2)cc1O`, the inhibition was 0.43% in assay [1]; -4.04% in [2]; 0.3% in [3]; 1.02% in assay [4]; 0.74% in [5]; 3.05% in assay [6]. For the same molecule, the inhibition in assay [7] came to 7.65%; in assay [8] it was 2.3%; in [9] it was 6.45%; in assay [10], 4.15%.

Consider `OCc1ccc(-c2nc(-c3ccccn3)c(-c3ccc4c(c3)OCO4)[nH]2)cc1`, for which the inhibition in assay [1] amounted to 6.09%; in assay [2], 2.19%; in assay [3], 2.76%; in assay [4], 1.95%; in assay [5] it was 1.87%; in [6], 3.91%. Besides, the inhibition in [7] was 6.87%; in [8], 4.66%; in assay [9] it was 4.32%; in assay [10] it was 4.6%.

With `COC(=O)Nc1nc2cc(Oc3ccc(NC(=O)Nc4cccc(Br)c4)cc3)ccc2[nH]1`, the inhibition is 2.38% in assay [1]; -0.32% in [2]; 4.24% in assay [3]; 1.26% in assay [4]; 1.19% in assay [5]; 4.95% in [6]. Further, the inhibition was determined as 6.43% in [7], 1.41% in assay [8], 1.86% in [9] and 3.56% in assay [10].

`O=C1Nc2ccc(-c3cccnc3)cc2C1=Cc1cc(Br)c(O)c(Br)c1`: the inhibition in assay [1] was -6.21%; in [2] it was 1.65%; in assay [3], 0.92%; in assay [4] it was 1.36%; in assay [5], 1.49%; in assay [6], 2.4%. Also, the inhibition in [7] was found to be 2.92%; in assay [8], 4.31%; in assay [9], 9.1%; in assay [10], 4.31%.

With `FC(F)(F)c1ccc(-c2nn3ncccc3c2-c2ccnc(Nc3ccc4c(c3)OCCO4)n2)cc1`, the inhibition in [1] stood at 1.79%; in assay [2], 5.13%; in [3], 2.77%; in [4] it was 3.11%; in [5], 3.56%; in [6] it was 10.3%. Moreover, the inhibition in assay [7] stood at 30.6%; in [8] it was 4.61%; in assay [9], 6.64%; in assay [10], 5.66%.

`NS(=O)(=O)c1cccc(Nc2cc(-c3ccc(F)cc3)n[nH]2)c1`: the inhibition was 11.9% in assay [1]; 0.71% in [2]; -0.18% in assay [3]; 4.39% in assay [4]; 4.71% in assay [5]; 9.87% in assay [6]. In addition, the inhibition in assay [7] was 9.68%; in assay [8], 3.98%; in assay [9], 17.5%; in assay [10], 5.25%.

With `O=S(=O)(CCOCc1ccc(-c2ccc3ncnc(Nc4ccc(OCc5cccc(F)c5)c(Cl)c4)c3c2)o1)c1ccccc1`, the inhibition in assay [1] is 0.71%; in assay [2] it was -0.21%; in [3], 1.2%; in assay [4], 0.69%; in assay [5], 0.79%; in assay [6] it was -0.36%. The inhibition in [7] was 2.16%; in assay [8], -0.2%; in assay [9], 2.87%; in assay [10], 0.76%.

Turning to `N#Cc1c(NC(=O)c2ccccc2F)sc2c1CCCC2`, the inhibition was -2.35% in [1]; -1.75% in assay [2]; 0.7% in assay [3]; -1.29% in [4]; -0.76% in [5]; -0.73% in assay [6]. Moreover, the inhibition in assay [7] is -1.26%; in [8], 1.09%; in [9], 2.84%; in [10] it was -2.32%.

`Nc1nccc(-c2c(-c3ccc(F)cc3)ncn2CCCN2CCOCC2)n1`: the inhibition in assay [1] is 5.9%; in assay [2], 2.38%; in assay [3], -0.25%; in assay [4], 2.78%; in assay [5] it was 2.33%; in [6] it was 9.94%. Also, the inhibition came to 23.5% in assay [7], 3.81% in assay [8], 6.99% in assay [9] and 2.18% in assay [10].

Consider `Nc1nccc(-c2c(-c3ccc(F)cc3)nn3cc(C(F)(F)F)ccc23)n1`, for which the inhibition in assay [1] is 1.3%; in assay [2], -1.79%; in [3], -1.22%; in assay [4] it was -0.92%; in assay [5] it was -1.14%; in assay [6], 5.47%. The inhibition in [7] was 19.9%; in assay [8], -0.24%; in assay [9], -0.05%; in assay [10], -0.09%.

On to `CN(C)c1cc2c(Nc3ccc4c(cnn4Cc4ccccc4)c3)ncnc2cn1`, for which the inhibition in assay [1] was 4%; in assay [2] it was 0.57%; in assay [3], -0.18%; in assay [4], 1.53%; in assay [5], 1.29%; in [6], 2.73%. For the same molecule, the inhibition worked out at 2.81% in assay [7], 2.96% in assay [8], 3.22% in [9] and 0.52% in [10].

`NC(=O)c1sc(-n2cnc3ccccc32)cc1OCc1ccccc1Br`: the inhibition was 10.6% in assay [1]; -1% in assay [2]; -0.82% in assay [3]; 4.58% in assay [4]; 6.13% in assay [5]; 8.98% in [6]. For the same molecule, the inhibition in assay [7] was 12.7%; in [8] it was 2.32%; in [9], 5.92%; in assay [10], -0.1%.

In the case of `C[C@@H](Oc1cc(-n2cnc3ccc(OCC4CCN(C)CC4)cc32)sc1C(N)=O)c1ccccc1C(F)(F)F`, the inhibition was 3.7% in assay [1]; -1.44% in assay [2]; 0.02% in assay [3]; -1.73% in assay [4]; -1.24% in [5]; -0.96% in assay [6]. For the same molecule, the inhibition in [7] is -1.6%; in assay [8], 8.37%; in assay [9] it was 50.7%; in [10], 6.29%.

`COc1ccc(-c2nn3ncccc3c2-c2ccnc(Nc3cccc(C(F)(F)F)c3)n2)cc1`: the inhibition in assay [1] is 2.26%; in assay [2], -0.87%; in assay [3], -1.41%; in [4], 1.58%; in assay [5] it was 0.39%; in [6], 7.94%. Besides, the inhibition was 23.9% in assay [7], 1.45% in assay [8], 3.55% in assay [9] and 0.72% in assay [10].

Turning to `N#Cc1cccc(Nc2nccc(-c3cnn4ncccc34)n2)c1`, the inhibition in assay [1] was found to be 3.93%; in assay [2] it was 2.04%; in assay [3], 0.56%; in assay [4] it was 2.34%; in assay [5], 1.6%; in [6], 2.17%. The inhibition in assay [7] was 5%; in assay [8], 6.5%; in assay [9], 15.2%; in assay [10], 2.34%.

For the molecule `NS(=O)(=O)c1ccc(NC=C2C(=O)Nc3ccc4ncsc4c32)cc1`, the inhibition in assay [1] came to 24.9%; in assay [2], 0.84%; in [3], 7.25%; in assay [4], 2.28%; in [5] it was 4.38%; in [6], 5.09%. The inhibition in assay [7] is 5.58%; in [8] it was 30.8%; in assay [9], 67.3%; in assay [10], 17.8%.
